A number with no mark means an inactive call. Results filed as inconclusive are left out. The source made the active and inactive calls. Unless noted, calls follow the shape of the dose curve; as a rule, active = well fitted curve in either direction with a large enough effect (not every such curve was filed as active); inconclusive = small, poorly fitted or top-dose-only effect, or another doubt; inactive = flat fitted curve, though single readings scatter.
Tests used:
[1] = molecular target: Lysosomal acid glucosylceramidase (Homo sapiens) (UniProt P04062); assay: Glucocerebrosidase-p2 (AID 348; in the data active = potency below about 10 µM; also: potency is read from the fitted curve at half-maximal effect); settings: purified GBA, blue fluorogenic substrate, 40 min
How it was run: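 Normal human glucocerebrosidase (0.2 nM) with blue fluorogenic substrate (80 uM final) in citrate/phosphate pH 5.9 with 10mM sodium taurocholate, 0.01% tween-20; 40 min RT, NaOH/glycine stop; fluorescence Ex 365/Em 440; AC50 from a titration from 0.6 nM upwards.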

[2] = AP1 Signaling Pathway (AID 357); settings: ME-180 AP-1-bla reporter, EGF-induced, beta-lactamase ratio, 5 h; at 7.69 µM (top of the series) unless noted; also: % is scaled to controls: 0 for no effect and ±100 for the full control effect
How it was run: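 Titration-series screen for positive or negative modulators of EC50 EGF-induced signaling in ME-180 cells carrying an AP-1-driven beta-lactamase reporter. After 5 hours at 37 degrees Celsius, CCF4 460nm/530nm emission ratio gave %Activity; AC50 values derived.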

[3] = NFAT Signaling Pathway (AID 444); settings: Jurkat NFAT-bla M1, carbachol, beta-lactamase ratio, 5 h; at 7.69 µM (top of the series) unless noted;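 also: carbachol stimulus at about its EC50 of 1 µM final; % is scaled to controls: 0 for no effect and ±100 for the full control effect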
How it was run: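 Jurkat cells with NFAT-driven β-lactamase reporter and co-expressed M1 receptor, stimulated with carbachol (final 1 uM, ~EC50), compound titration, 5 h at 37 °C. CCF4 loaded 1 h at RT; 460/530 nm ratio gave %activity and AC50.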

[4] = molecular target: Glucocorticoid receptor (Homo sapiens) (UniProt P04150); assay: GR-GFP Redistribution (AID 450;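 active = compounds whose dose series gives a full or clear partial fitted curve of increased nuclear translocation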; also: potency is read from the fitted curve at half-maximal effect); settings: U2OS GR-GFP nuclear translocation, laser cytometry, 2 h
[5] = molecular target: Glucocorticoid receptor (Homo sapiens) (UniProt P04150); assay: GR-EFC Redistribution (AID 451; calls by dose curve; also: potency is read from the fitted curve at half-maximal effect); settings: CHO-K1 GR-EFC translocation, beta-gal luminescence, 2 h
How it was run: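 CHO-K1 cells expressing nuclear EA and GR-ED fragments of b-gal; compounds titrated up to 46 uM final, 2 h at 37 C. GR nuclear translocation read as complemented b-gal luminescence after 1 h RT detection.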

[6] = molecular target: Mitogen-activated protein kinase 10 (Mus musculus) (UniProt Q61831); assay: JNK3 AlphaScreen Assay (AID 530); settings: JNK3 lysate, c-Jun phosphorylation; series mostly up to 11.4 µM;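 also: kinase came from lysate of stimulated human HepG2 cells; signal reports phosphorylation of biotinylated GST-cJun 1-79 at Ser73 with 10 µM ATP; % is scaled to controls: 0 for no effect and ±100 for the full control effect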
How it was run: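 HepG2 lysate (IL-1b/TNFa pre-activated) + biotin-GST-cJun 1-79 + anti-pSer73 cJun; cpd titration, 15 min RT; ATP 10 uM start; Tris pH 7.6, MgCl2, DTT, vanadate; beads in EDTA buffer; AlphaScreen.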

[7] = molecular target: 3',5'-cyclic-AMP phosphodiesterase 4B (Homo sapiens) (UniProt Q07343); assay: qHTS Assay for Inhibitors of PDE-IV (AID 607; active = well fitted activation curve with a large enough effect in the main read-out, with a control signal flat, not every such curve was filed as active; also: % of control where 0% means no effect); settings: HEK293 ACTOne CNG channel cells, membrane potential fluorescence; series mostly up to 22.9 µM
How it was run: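 ACTOne HEK293 cells carry a modified cAMP-gated CNG channel and express endogenous PDE4; plated 1000 cells/well, compounds up to 22.9 uM final. Membrane-potential dye fluorescence (ex 535/em 590) was read; parental cells received 10 uM forskolin + 100 uM RO 20-1724.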

[8] = Stat Signaling Pathway (AID 446); settings: ME-180 (cervical carcinoma) SIE beta-lactamase reporter, IL-6 stimulated, 5 h; at 7.69 µM (top of the series) unless noted;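 also: ME-180 cervical cancer cells given 40 pM IL-6 alongside compound; SIE-controlled beta-lactamase reporter measured as 460/530 nm FRET emission ratio; % is scaled to controls: 0 for no effect and ±100 for the full control effect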
How it was run: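 Compound effects on IL-6-induced STAT reporter activity were measured in ME-180 cells. After overnight culture, cells were co-treated with 40 pM IL-6 for 5 hrs before beta-lactamase substrate loading at room temperature.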

[9] = molecular target: Cytochrome P450 2D6 (Homo sapiens) (UniProt P10635); assay: qHTS Assay for Inhibitors and Substrates of Cytochrome P450 2D6 (AID 891; active = well fitted curve in the direction sought with a large enough effect; an effect the other way counts as inactive or inconclusive; also: potency is read from the fitted curve at half-maximal effect; nearly all actives have a fitted effect of over 60% in size); settings: recombinant CYP2D6, luciferin-ME EGE luminescence; series mostly up to 11.4 µM
How it was run: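 Luminescent read-out of luciferin formed by 5 nM human CYP2D6 demethylating 30 uM Luciferin-ME EGE (Km level) over 60 min at room temperature after NADPH regeneration addition. Data normalized to full inhibition by 1.43 uM quinidine.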

[10] = molecular target: Cytochrome P450 3A4 (Homo sapiens) (UniProt P08684); assay: qHTS Assay for Inhibitors and Substrates of Cytochrome P450 3A4 (AID 884; active = well fitted curve in the direction sought with a large enough effect; an effect the other way counts as inactive or inconclusive; also: potency is read from the fitted curve at half-maximal effect; nearly all actives have a fitted effect of over 50% in size); settings: recombinant CYP3A4, Luciferin-PPXE luminescence; series mostly up to 57.1 µM
How it was run: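 Luminescent readout of luciferin produced by CYP3A4 (20 nM) dealkylation of Luciferin-PPXE, 25 uM (its KM). NADPH-driven reaction ran 60 min at RT after 10 min compound preincubation; data scaled to 57 uM ketoconazole as 100% inhibition.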

[11] = molecular target: Cytochrome P450 3A4 (Homo sapiens) (UniProt P08684); assay: qHTS Assay for Activators of Cytochrome P450 3A4 (AID 885; active = well fitted curve in the direction sought with a large enough effect; an effect the other way counts as inactive or inconclusive; also: nearly all actives have a fitted effect of over 65% in size); settings: recombinant CYP3A4, Luciferin-PPXE luminescence, 60 min; series mostly up to 11.4 µM
How it was run: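 CYP3A4 activity: Luciferin-PPXE O-dealkylation, 25uM substrate, 200mM KPO4, RT throughout. Read-out is luciferase luminescence; higher values reflect activation.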

[12] = molecular target: Cytochrome P450 2C19 (Homo sapiens) (UniProt P33261); assay: qHTS Assay for Inhibitors and Substrates of Cytochrome P450 2C19 (AID 899; active = well fitted curve in the direction sought with a large enough effect; an effect the other way counts as inactive or inconclusive; also: potency is read from the fitted curve at half-maximal effect; nearly all actives have a fitted effect of over 60% in size); settings: recombinant CYP2C19, luciferin-H EGE luminescence; series mostly up to 11.4 µM
How it was run: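 5 nM human CYP2C19 with 10uM Luciferin-H EGE (at KM) in 50mM KPO4, compound preincubated 10 min at 37C, then NADPH regeneration for 60 min at 37C. Luciferin read by luminescence after detection reagent; normalized to 57uM ketoconazole as full inhibition.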

[13] = molecular target: Cytochrome P450 2C9 (Homo sapiens) (UniProt P11712); assay: qHTS Assay for Inhibitors and Substrates of Cytochrome P450 2C9 (AID 883; active = well fitted curve in the direction sought with a large enough effect; an effect the other way counts as inactive or inconclusive; also: potency is read from the fitted curve at half-maximal effect; nearly all actives have a fitted effect of over 60% in size); settings: recombinant CYP2C9, luciferin-H luminescence, 60 min; series mostly up to 11.4 µM
How it was run: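 Human CYP2C9 (10nM) with Luciferin-H at 100uM (its KM) in 25mM KPO4; compound preincubated 10 min at 37C, then NADPH regeneration for 60 min at 37C. Luciferin read by luminescence after detection reagent; normalized to 57uM sulphaphenazole as full inhibition.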

Sequence of Cytochrome P450 3A4 (Homo sapiens) (P08684 whole entry, looked up): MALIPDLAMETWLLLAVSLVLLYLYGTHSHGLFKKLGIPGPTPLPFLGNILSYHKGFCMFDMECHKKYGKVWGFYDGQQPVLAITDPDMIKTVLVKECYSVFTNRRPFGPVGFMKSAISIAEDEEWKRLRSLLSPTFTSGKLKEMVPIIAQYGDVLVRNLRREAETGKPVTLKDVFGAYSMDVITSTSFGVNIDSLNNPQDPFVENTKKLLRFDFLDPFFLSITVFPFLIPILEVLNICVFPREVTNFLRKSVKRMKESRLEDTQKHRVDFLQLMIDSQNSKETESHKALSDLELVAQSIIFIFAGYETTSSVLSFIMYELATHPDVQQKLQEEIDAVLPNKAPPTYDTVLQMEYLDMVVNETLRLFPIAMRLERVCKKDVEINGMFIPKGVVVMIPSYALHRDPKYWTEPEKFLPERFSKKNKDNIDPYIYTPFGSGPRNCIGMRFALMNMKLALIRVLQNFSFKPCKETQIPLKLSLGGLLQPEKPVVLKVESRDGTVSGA
Sequence of Cytochrome P450 2C19 (Homo sapiens) (P33261 whole entry, looked up): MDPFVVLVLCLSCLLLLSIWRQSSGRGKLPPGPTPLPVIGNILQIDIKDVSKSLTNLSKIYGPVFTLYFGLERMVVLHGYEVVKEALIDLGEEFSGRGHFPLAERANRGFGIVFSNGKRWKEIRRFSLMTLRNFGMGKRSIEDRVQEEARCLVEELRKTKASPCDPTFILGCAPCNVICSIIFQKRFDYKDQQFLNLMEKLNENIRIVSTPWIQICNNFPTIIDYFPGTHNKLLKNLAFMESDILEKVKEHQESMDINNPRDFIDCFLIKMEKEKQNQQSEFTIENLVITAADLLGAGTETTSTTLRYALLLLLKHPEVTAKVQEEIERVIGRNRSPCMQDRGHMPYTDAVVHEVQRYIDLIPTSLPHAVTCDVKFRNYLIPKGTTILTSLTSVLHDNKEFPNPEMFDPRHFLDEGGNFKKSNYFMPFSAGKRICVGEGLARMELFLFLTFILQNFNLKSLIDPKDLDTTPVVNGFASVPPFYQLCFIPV
Sequence of Lysosomal acid glucosylceramidase (Homo sapiens) (P04062 whole entry, looked up): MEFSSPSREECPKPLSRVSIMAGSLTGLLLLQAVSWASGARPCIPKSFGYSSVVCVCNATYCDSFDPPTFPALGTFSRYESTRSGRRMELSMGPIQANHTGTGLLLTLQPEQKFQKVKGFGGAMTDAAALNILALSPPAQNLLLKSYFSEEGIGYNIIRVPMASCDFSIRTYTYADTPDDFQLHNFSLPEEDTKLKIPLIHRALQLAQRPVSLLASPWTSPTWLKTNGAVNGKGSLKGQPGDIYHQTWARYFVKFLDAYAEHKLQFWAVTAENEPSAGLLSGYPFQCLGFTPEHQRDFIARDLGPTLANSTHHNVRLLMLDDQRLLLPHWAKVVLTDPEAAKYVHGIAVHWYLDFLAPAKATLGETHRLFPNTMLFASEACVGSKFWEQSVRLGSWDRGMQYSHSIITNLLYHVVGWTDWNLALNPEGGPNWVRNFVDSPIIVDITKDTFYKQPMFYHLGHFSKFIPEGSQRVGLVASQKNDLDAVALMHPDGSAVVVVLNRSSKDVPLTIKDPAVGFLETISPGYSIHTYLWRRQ
Sequence of Glucocorticoid receptor (Homo sapiens) (P04150 whole entry, looked up, the tested form may be a part): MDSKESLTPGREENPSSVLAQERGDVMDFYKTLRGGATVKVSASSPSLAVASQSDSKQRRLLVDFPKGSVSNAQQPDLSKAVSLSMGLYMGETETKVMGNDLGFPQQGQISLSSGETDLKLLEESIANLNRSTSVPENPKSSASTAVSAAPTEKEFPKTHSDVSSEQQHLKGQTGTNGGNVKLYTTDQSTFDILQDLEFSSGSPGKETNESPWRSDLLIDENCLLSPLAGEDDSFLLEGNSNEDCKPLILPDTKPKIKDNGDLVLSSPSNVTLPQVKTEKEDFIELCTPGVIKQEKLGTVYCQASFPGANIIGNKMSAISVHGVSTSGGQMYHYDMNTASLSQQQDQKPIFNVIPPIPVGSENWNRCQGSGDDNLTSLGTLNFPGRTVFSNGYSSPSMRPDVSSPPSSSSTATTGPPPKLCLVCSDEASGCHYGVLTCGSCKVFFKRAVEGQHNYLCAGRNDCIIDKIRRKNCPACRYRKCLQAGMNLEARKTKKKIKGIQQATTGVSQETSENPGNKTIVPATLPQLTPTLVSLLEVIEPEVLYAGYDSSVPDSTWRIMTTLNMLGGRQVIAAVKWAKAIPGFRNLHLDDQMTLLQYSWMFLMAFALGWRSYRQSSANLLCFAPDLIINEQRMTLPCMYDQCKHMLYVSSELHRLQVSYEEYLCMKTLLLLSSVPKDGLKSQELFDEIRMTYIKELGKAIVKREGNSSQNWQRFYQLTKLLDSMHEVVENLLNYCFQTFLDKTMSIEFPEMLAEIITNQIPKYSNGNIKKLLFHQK
Sequence of 3',5'-cyclic-AMP phosphodiesterase 4B (Homo sapiens) (Q07343 whole entry, looked up): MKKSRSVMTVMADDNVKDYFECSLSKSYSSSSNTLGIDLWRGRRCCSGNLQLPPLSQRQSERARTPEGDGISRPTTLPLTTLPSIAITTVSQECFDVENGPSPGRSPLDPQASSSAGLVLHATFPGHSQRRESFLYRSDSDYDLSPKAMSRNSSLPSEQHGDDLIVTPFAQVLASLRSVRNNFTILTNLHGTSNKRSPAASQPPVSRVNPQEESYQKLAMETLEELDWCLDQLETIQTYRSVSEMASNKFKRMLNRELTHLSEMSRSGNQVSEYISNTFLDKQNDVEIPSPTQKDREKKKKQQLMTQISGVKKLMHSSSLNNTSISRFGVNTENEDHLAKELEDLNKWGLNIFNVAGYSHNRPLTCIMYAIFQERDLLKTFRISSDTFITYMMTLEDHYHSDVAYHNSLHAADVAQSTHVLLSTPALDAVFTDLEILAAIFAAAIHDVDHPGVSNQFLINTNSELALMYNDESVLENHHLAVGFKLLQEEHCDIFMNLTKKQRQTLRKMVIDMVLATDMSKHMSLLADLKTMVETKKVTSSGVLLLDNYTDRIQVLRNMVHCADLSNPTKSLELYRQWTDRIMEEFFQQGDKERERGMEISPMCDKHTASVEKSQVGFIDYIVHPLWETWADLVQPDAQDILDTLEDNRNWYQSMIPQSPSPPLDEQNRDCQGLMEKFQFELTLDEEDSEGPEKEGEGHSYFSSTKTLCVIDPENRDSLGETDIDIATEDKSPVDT
Sequence of Cytochrome P450 2D6 (Homo sapiens) (P10635 whole entry, looked up): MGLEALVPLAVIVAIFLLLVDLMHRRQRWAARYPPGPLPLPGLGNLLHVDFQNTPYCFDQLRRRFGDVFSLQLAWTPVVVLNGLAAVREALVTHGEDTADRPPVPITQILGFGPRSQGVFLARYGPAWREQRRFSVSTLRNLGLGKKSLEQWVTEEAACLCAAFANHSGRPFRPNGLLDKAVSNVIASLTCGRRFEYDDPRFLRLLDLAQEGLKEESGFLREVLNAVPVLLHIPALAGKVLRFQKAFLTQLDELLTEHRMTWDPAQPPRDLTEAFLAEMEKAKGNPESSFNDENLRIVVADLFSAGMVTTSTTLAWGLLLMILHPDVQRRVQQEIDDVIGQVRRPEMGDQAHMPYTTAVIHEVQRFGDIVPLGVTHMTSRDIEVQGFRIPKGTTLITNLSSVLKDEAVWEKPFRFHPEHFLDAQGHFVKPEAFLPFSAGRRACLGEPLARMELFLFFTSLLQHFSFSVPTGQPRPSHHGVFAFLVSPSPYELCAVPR
Sequence of Cytochrome P450 2C9 (Homo sapiens) (P11712 whole entry, looked up): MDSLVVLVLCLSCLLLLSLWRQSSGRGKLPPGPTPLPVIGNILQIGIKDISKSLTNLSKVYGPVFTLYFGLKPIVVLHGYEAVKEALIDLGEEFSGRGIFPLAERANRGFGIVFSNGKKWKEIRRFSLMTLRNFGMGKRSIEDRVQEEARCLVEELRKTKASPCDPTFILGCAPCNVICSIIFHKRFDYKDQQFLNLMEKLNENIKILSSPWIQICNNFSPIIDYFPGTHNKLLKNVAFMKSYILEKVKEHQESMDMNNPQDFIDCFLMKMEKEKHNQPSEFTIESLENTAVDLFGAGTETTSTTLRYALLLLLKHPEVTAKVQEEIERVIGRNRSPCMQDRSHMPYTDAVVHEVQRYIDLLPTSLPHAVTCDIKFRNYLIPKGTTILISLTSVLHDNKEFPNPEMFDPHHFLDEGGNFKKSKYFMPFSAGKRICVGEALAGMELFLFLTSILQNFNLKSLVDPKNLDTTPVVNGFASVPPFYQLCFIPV

Structure (SMILES)	Potency [1] [µM]	activity change, negative = inhibition [2] [%]	activity change, negative = inhibition [3] [%]	Potency [4] [µM]	Potency [5] [µM]	Potency [6]	Potency [7]	activity, negative = inhibition [8] [%]	Potency [9]	Potency [10]	Potency [11]	Potency [12]	Potency [13]
CC(C)(CN)SCc1ccccc1	> 11.4	5.51	-0.0753	> 46	> 9.22	inactive	inactive	–	–	–	–	–	–
NNS(=O)(=O)c1cc(C(=O)O)cc(C(=O)O)c1	> 11.4	4.57	14.9	> 46	> 9.22	inactive	inactive	–	–	–	–	–	–
N=C(N)c1ccc(/C=C\c2ccc(C(=N)N)cc2)cc1	> 11.4	0.27	-7.18	> 46	> 9.22	inactive	inactive	–	–	–	–	–	–
Cc1noc(C)c1C(=O)N1CCC2(CC1)CN(c1cccc(-c3ccccc3)c1)C2	> 11.4	-13.8	5.64	–	> 46	inactive	inactive	-11.6	–	–	–	–	–
Cc1nc(N)nc2ccccc12	> 11.4	-0.162	0.491	> 46	> 9.22	inactive	inactive	–	–	–	–	–	–
CC(CCc1nc2ccccc2s1)(c1ccc(O)cc1)c1ccc(O)cc1	> 11.4	7.74	1.62	> 46	> 9.22	inactive	inactive	–	–	–	–	–	–
CN1[C@@H](c2ccccc2)CC(=NO)C[C@H]1c1ccccc1	> 11.4	0.163	-20.1	> 46	> 9.22	inactive	inactive	–	–	–	–	–	–
O=C1OC2(c3ccc(O)cc3Oc3cc(O)ccc32)c2c1c(-c1ccccc1)c(-c1ccccc1)c(-c1ccccc1)c2-c1ccccc1	> 11.4	-28.2	5.71	–	> 9.22	inactive	inactive	-17.7	–	–	–	–	–
Cc1nn(-c2ccc(S(=O)(=O)O)cc2)c(O)c1N=Nc1ccc(-c2ccc(N=Nc3ccc4c(S(=O)(=O)O)cc(S(=O)(=O)O)c(N)c4c3O)c(O)c2)cc1O.[Cu].[Cu]	> 11.4	8.16	6.08	> 46	> 9.22	inactive	inactive	–	–	–	–	–	–
O=C(O)[C@@H](O)[C@H](O)C(=O)O	> 11.4	-6.26	14.9	> 46	> 9.22	inactive	inactive	–	–	–	–	–	–
COc1ccc(-n2c(=O)c(-c3cccs3)nc3cnc(Oc4ccccc4)nc32)cc1	> 11.4	-6.68	-26.9	> 9.22	> 46	inactive	inactive	–	–	–	–	–	–
NC(=O)SCC(=O)Nc1ccc2ncccc2c1	> 11.4	1.01	12.1	> 46	> 9.22	inactive	inactive	–	–	–	–	–	–
CC1(C)S[C@@H]2[C@H](C(=O)O)N=C(Cc3ccccc3)N2[C@H]1C(=O)O	> 11.4	2.18	8.91	> 46	> 9.22	inactive	inactive	–	–	–	–	–	–
CC(C)c1ccc2c(c1)CC[C@H]1[C@@](C)(CN)CCC[C@@]21C	> 11.4	6.87	30	–	–	inactive	inactive	11.3	1.26 µM (active)	–	–	–	–
O=C(O)C[C@H](Nc1ccccc1)C(=O)O	> 11.4	0.63	19.5	> 46	> 9.22	inactive	inactive	–	–	–	–	–	–
OC[C@@H]1CCC[C@H](n2cnc3c(=S)nc[nH]c32)O1	> 11.4	1.32	24.8	> 46	> 9.22	inactive	inactive	–	–	–	–	–	–
Cc1cc(C)nc(NC(=O)COc2ccc(Cl)cc2)c1	> 11.4	7.73	-19.2	> 46	> 9.22	inactive	inactive	–	–	–	–	–	–
COc1ccc(C(=O)N2CCC3(CC2)CCN(c2ccccn2)CC3)cc1	> 11.4	-1.45	-26.9	–	> 46	inactive	inactive	-10.1	–	–	–	–	–
O=C(O)c1ccc(C(=O)O)c2c(C(=O)O)ccc(C(=O)O)c12	> 11.4	-5.07	–	> 46	> 9.22	inactive	inactive	-1.89	–	–	–	–	–
Cc1ccc(S(=O)(=O)OC2CCN(C)CC2)cc1	> 11.4	0.369	–	> 46	> 9.22	inactive	inactive	3.66	–	–	–	–	–
Nc1ccc(N(S(=O)(=O)c2ccccc2)S(=O)(=O)c2ccccc2)c(Cl)c1	> 11.4	-27.7	-14.8	> 46	–	inactive	–	–	–	0.0316 µM (active)	inactive	0.158 µM (active)	–
O=[N+]([O-])c1ccc2c(N=Nc3ccc4ccccc4c3O)c(O)cc(S(=O)(=O)O)c2c1	> 11.4	-18.5	-9.87	> 46	> 9.22	–	inactive	–	–	–	inactive	–	3.16 µM (active)
Cc1[nH]c(C)c(CN(C)C)c1CN(C)C	> 11.4	-2.51	–	> 46	> 9.22	inactive	inactive	12.9	–	–	–	–	–
O=C1c2ccccc2C(=O)c2c(NC(=O)c3ccc4c5c(ncnc35)-c3ccccc3C4=O)cccc21	> 11.4	5.12	–	> 46	> 9.22	inactive	inactive	0.00925	–	–	–	–	–
CC(C)(C)c1ccc(O)c(CN(Cc2cc(C(C)(C)C)ccc2O)C2CCCCC2)c1	> 11.4	5.42	-3.2	> 46	> 9.22	inactive	inactive	–	0.501 µM (active)	–	–	–	–
CN(C)c1ccc(C(c2ccc(N(C)C)cc2)c2ccc([N+](=O)[O-])cc2)cc1	> 11.4	5.91	-16.6	> 46	> 9.22	–	inactive	–	–	–	inactive	–	–
O=[N+]([O-])c1ccc(CS(=O)Cc2ccccc2)cc1 (stereo not given)	> 11.4	-8.79	-22	> 46	> 9.22	inactive	inactive	–	–	–	–	1.26 µM (active)	–
O=C(O)c1cc(-c2ccc(-c3ccccc3)cc2)nc2cc3ccccc3cc12	> 11.4	-7.09	–	> 46	> 9.22	inactive	inactive	-0.262	–	–	–	–	–
c1ccc(NCCSc2nc3ccccc3s2)cc1	> 11.4	2.9	-14.1	> 46	> 9.22	inactive	inactive	–	–	–	–	0.398 µM (active)	–
Fc1cccc(Cl)c1/C=N\N=C1c2ccccc2-c2ccccc21	> 11.4	13.6	–	> 46	> 9.22	inactive	inactive	6.95	–	–	–	–	–

Reference: PubChem BioAssay (NCATS)
